From PubChem BioAssay come the findings set out here.

One may read the inhibition as the change of the read-out against control, counted positive when it falls.

Structures are written as SMILES. Calls of active or inactive are those of the source.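 The calls were made as follows, unless noted: active = NADPH fluorescence slope more negative than the mean of all samples by about 3 SD, 99.7% confidence; inactive = the rest.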

The nature of test [1]: inhibitors of TNFa-induced NFkB p65 translocation, primary screen, imaging, HUVEC, MLSMR starter and 10KST1 sets (AID 438;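 active = inhibition above 20% together with a positive visual image hit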;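 also: compound added about 3h40 before a 20 min TNFalpha stimulation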;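 as to inhibition: signal is the nuclear over cytoplasmic p65 intensity ratio per well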). Conditions: HUVEC TNFa-induced p65 nuclear translocation; cell count: measured here: nuclei count (cytotoxicity indicator), at 2.08 µM; inhibition: at 2 µM, stronger effect = higher value, 0% TNFa-plus-vehicle, 100% no-TNFa wells.
Test [2] can be described thus: inhibitors of mutant huntingtin aggregation, primary screen, imaging, exon1htt(103Q)mCFP cells, high-content imaging (AID 483;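 active = visual image review flags a hit and inhibition of aggregation exceeds 20%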;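 also: compound exposure lasted 3 days before fixation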;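 as to nuclei count: percent of the per-plate median nuclei count of sample wells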). As to conditions: exon1htt(103Q)mCFP cell line, aggregate imaging, at 2 µM; inhibition of aggregation: stronger effect = higher value; nuclei count: measured here: cell count, toxicity.
Test [3] is described as follows: inhibitors of E-selectin induction by TNFa, primary screen, imaging, HUVEC, immunofluorescence, MLSMR starter and 10KST1 sets (AID 487;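 active = visually confirmed hit in the image check and inhibition above 20%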;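 as to inhibition: signal is fraction of cell area covered by stained E-selectin grains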;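 as to nuclei count: 100% = median nuclei count of all wells on the same plate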). Conditions: HUVEC TNFalpha-induced E-selectin immunofluorescence imaging, at 2 µM; inhibition: stronger effect = higher value; nuclei count: measured here: cell number, toxicity.
Test [4] deals with Voltage-gated potassium channel subunit beta-2 (Rattus norvegicus) (UniProt P62483). The test is described as follows: KvBeta enzyme negative modulators, primary screen, biochemical, NADPH fluorescence (AID 622;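 active = fluorescence slope higher than the sample average by over 3 SD, cut at about -0.22 in these data, passing the limit was not always enough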;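 also: slope of raw intensity against log time taken from 70 to 1610 s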). Conditions: recombinant KvBeta, 4-cyanobenzaldehyde reduction, at 10 µM, stronger effect = higher value.
Chain of Voltage-gated potassium channel subunit beta-2 (Rattus norvegicus) (P62483 whole entry, looked up): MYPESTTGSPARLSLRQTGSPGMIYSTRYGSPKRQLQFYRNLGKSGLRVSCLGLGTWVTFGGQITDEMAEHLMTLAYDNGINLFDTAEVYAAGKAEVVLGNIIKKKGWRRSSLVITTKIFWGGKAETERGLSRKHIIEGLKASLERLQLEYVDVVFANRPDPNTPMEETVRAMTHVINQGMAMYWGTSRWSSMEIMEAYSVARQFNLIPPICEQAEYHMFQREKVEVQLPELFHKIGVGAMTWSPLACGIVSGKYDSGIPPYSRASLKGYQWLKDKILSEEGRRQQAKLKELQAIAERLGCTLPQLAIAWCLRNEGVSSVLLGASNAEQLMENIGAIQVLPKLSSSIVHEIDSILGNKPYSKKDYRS
Test [5] shares this target. The test is described as follows: KvBeta positive modulators, primary screen, biochemical, NADPH fluorescence (AID 623).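 Also: fluorescence intensity change per second fitted from 20 to 320 s.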 As to conditions: Recombinant KvBeta, NADPH fluorescence decrease slope, 10 min; at 10 µM; stronger effect = lower value.
For test [6], the target named is Alpha-2C adrenergic receptor (Homo sapiens) (UniProt P18825). Description: modulators of alpha2C/GIRK thallium flux, primary screen, cell-based, HEK293 alpha2C/GIRK1/2 (AID 624;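 active = fluorescence slope after compound addition differing from the mean of all screened samples at 99.7% confidence, in either direction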;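 also: slope of fluorescence ratio to pre-addition baseline per second over 15 to 24 s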). Conditions: thallium flux BTC fluorescence, at 10 µM, actives lie on both sides.
Chain of Alpha-2C adrenergic receptor (Homo sapiens) (P18825 whole entry, looked up): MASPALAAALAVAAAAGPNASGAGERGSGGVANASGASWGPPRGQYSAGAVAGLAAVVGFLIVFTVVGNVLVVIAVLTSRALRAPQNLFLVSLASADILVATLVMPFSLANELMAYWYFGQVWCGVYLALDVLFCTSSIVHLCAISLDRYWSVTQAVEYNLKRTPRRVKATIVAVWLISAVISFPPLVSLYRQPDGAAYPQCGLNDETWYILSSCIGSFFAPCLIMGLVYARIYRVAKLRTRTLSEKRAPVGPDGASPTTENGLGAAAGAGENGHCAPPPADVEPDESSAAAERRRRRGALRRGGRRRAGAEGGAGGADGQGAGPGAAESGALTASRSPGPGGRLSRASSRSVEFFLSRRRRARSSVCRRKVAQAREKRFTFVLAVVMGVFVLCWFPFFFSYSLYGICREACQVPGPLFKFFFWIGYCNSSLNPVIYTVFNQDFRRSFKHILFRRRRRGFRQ
Test [7] is described as follows: inhibitors of Sendai virus-induced IRF3 signaling, primary screen, TLR/RLR signaling modifier project, cell-based, Sendai virus stimulus, luciferase, 10K MLSCN set (AID 602276;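 active = inhibition at or above 50% at 10 µM; inactive = inhibition below 50%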;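 also: firefly luciferase from ISG56 promoter only with Renilla not read in this screen; 0% = Sendai virus plus DMSO and 100% = medium plus DMSO without virus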). As to conditions: HEK293 RL24 IRF3 luciferase reporter, at 10 µM, stronger effect = higher value. (A reporter such as luciferase makes a cellular process visible.)
Test [8] is described as follows: inhibitors of poly I:C-induced TLR3 signaling, primary screen, cell-based, poly I:C stimulus, luciferase, 10K MLSCN set (AID 602277;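 active = inhibition of the reporter signal at or above 50%; inactive = inhibition below 50%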). As to conditions: HEK293-TLR3 RL24 IRF3 luciferase reporter, at 10 µM, stronger effect = higher value.

Take `O=c1[nH]cnc2c1nc(SCc1ccccc1)n2C1OC(CO)C(O)C1O` (centres undefined): in test [1], the cell count came out at 459. In addition, the inhibition in test [1] is 14.3% (inactive); in test [3], -9.9% (inactive); in test [7], 10.8% (inactive); in test [8], 24% (inactive). Moreover, the inhibition of aggregation in test [2] is 10.4% (inactive). Further, the nuclei count was determined as 71.9% in test [2] and 110% in test [3]. Also, in test [4], the fluorescence slope was -0.597 (inactive). Besides, the NADPH fluorescence slope in test [5] was 1.2e-06 (inactive). Besides, the slope in test [6] is 0.00624 (inactive).
For the compound `O=C(Nc1nonc1NC(=O)C1CCCCC1)C1CCCCC1`, in test [1], the cell count came out at 396. Moreover, the inhibition in test [1] is 10.2% (inactive); in test [3], -71.5% (inactive); in test [7], 13.6% (inactive); in test [8], 22.8% (inactive). For the same compound, the inhibition of aggregation in test [2] was -7.6% (inactive). The nuclei count was 108% in test [2] and 127% in test [3]. In test [4], the fluorescence slope is -0.473 (inactive). The NADPH fluorescence slope in test [5] is 3.9e-06 (inactive). In test [6], the slope was 0.00459 (inactive).
Take `O=C(COC(=O)CCC(=O)c1cccs1)NCc1ccco1`: the cell count in test [1] was 469. For the same compound, the inhibition was -20.9% (inactive) in test [1], -16.1% (inactive) in test [3], 18% (inactive) in test [7] and 25.1% (inactive) in test [8]. The inhibition of aggregation in test [2] is 1.1% (inactive). The nuclei count in test [2] stood at 101%; in test [3], 86.1%. Further, the fluorescence slope in test [4] was -0.332 (inactive). The NADPH fluorescence slope in test [5] was -5.5e-05 (inactive). In test [6], the slope is 0.00705 (inactive).
As to `CC1=C(C(N)=O)C(c2ccccn2)n2nc(SCc3ccccc3)nc2N1` (centres undefined), the cell count in test [1] is 624. The inhibition in test [1] was 3.8% (inactive); in test [3] it was 43.5% (inactive); in test [7] it was -8.46% (inactive); in test [8], 0.00265% (inactive). The inhibition of aggregation in test [2] is 3.9% (inactive). Also, the nuclei count in test [2] turned out to be 93%; in test [3], 86.4%. The fluorescence slope in test [4] is -0.316 (inactive). In test [5], the NADPH fluorescence slope is -8.8e-05 (inactive). Besides, the slope in test [6] was 0.0057 (inactive).
Consider `CCOc1ccc(NC(=O)CSc2nc3cccnc3n2CC)cc1`, for which the cell count in test [1] is 579. Besides, the inhibition is -15.8% (inactive) in test [1], -54.8% (inactive) in test [3], 12.5% (inactive) in test [7] and 25.8% (inactive) in test [8]. Also, the inhibition of aggregation in test [2] was -26.9% (inactive). Also, the figures for the nuclei count in test [2] and in test [3] were 92.3% and 102%, respectively. The fluorescence slope in test [4] was -0.487 (inactive). Moreover, in test [5], the NADPH fluorescence slope is -2.4e-05 (inactive). For the same compound, in test [6], the slope is 0.00547 (inactive).
As for `CN1C(=O)CCC1(O)c1ccccc1` (centres undefined), in test [1], the cell count stood at 565. Moreover, the inhibition in test [1] was -9.2% (inactive); in test [3], -51.3% (inactive); in test [7], 11.4% (inactive); in test [8], 38.2% (inactive). Further, the inhibition of aggregation in test [2] is 18.6% (inactive). Moreover, the values for the nuclei count in test [2] and in test [3] were 54.1% and 103%, respectively. Also, the fluorescence slope in test [4] is -0.392 (inactive). In addition, in test [5], the NADPH fluorescence slope was 1.8e-06 (inactive). Besides, the slope in test [6] is 0.00341 (inactive).
For the compound `CCOC(=O)Cc1nnc(NC(=O)c2ccccc2OCC)s1`, the cell count in test [1] turned out to be 583. In addition, the inhibition in test [1] is 12.6% (inactive); in test [3], -43.9% (inactive); in test [7], 4.48% (inactive); in test [8] it was 4.72% (inactive). In addition, the inhibition of aggregation in test [2] was 5.3% (inactive). The nuclei count in test [2] is 102%; in test [3] it was 123%. In addition, in test [4], the fluorescence slope was -0.448 (inactive). Moreover, the NADPH fluorescence slope in test [5] is -0.000111 (inactive). Further, in test [6], the slope was 0.005 (inactive).
Take `CCn1cc(C(=O)N=c2sc3ccccc3n2C)c(=O)c2ccc(C)nc21`: the cell count in test [1] was 450. Besides, the inhibition is 3.7% (inactive) in test [1], -27.5% (inactive) in test [3], 6.49% (inactive) in test [7] and 23% (inactive) in test [8]. The inhibition of aggregation in test [2] was -5.2% (inactive). Besides, the nuclei count came out at 107% in test [2] and 97.3% in test [3]. Also, in test [4], the fluorescence slope was -0.361 (inactive). Moreover, the NADPH fluorescence slope in test [5] was -6.4e-05 (inactive). Further, the slope in test [6] is 0.00595 (inactive).
Take `Clc1ccc2nc(N3CCCCC3)[nH]c2c1`: the cell count in test [1] is 706. Also, the inhibition in test [1] is 5.6% (inactive); in test [3] it was -82.5% (inactive); in test [7] it was -26% (inactive); in test [8], -98.5% (inactive). Moreover, the inhibition of aggregation in test [2] is 11.3% (inactive). The nuclei count came out at 98.7% in test [2] and 102% in test [3]. The fluorescence slope in test [4] was -0.446 (inactive). Further, the NADPH fluorescence slope in test [5] is -6.8e-05 (inactive). Also, the slope in test [6] was 0.00544 (inactive).
Regarding `CC(NCc1ccco1)C(=O)N1CCc2ccccc2C1` (centres undefined), the cell count in test [1] worked out at 705. In addition, the inhibition in test [1] was -49% (inactive); in test [3], 27% (inactive); in test [7], -8.88% (inactive); in test [8], 1.37% (inactive). Further, the inhibition of aggregation in test [2] is 6.5% (inactive). The nuclei count in test [2] was found to be 105%; in test [3] it was 108%. Moreover, the fluorescence slope in test [4] is -0.48 (inactive). Also, the NADPH fluorescence slope in test [5] was -0.000253 (inactive). In addition, in test [6], the slope was 0.00559 (inactive).
On to `COc1ccc2c(c1)C(C)=CC(C)(C)N2C(=O)CSc1nnc(-c2ccc(C)cc2)o1`, for which the cell count in test [1] was 362. In addition, the inhibition in test [1] was 12.5% (inactive); in test [3] it was 14.4% (inactive); in test [7], -7.74% (inactive); in test [8], 17.4% (inactive). Besides, the inhibition of aggregation in test [2] was 8.3% (inactive). In addition, the nuclei count in test [2] stood at 106%; in test [3], 117%. Besides, the fluorescence slope in test [4] is -0.451 (inactive). In test [5], the NADPH fluorescence slope was 4.8e-05 (inactive). Besides, the slope in test [6] is 0.00352 (inactive).
In the case of `CCN(C1CCCCC1)S(=O)(=O)c1ccc(OC)c(C)c1`, the cell count in test [1] came out at 862. Moreover, the inhibition in test [1] was -3.6% (inactive); in test [3], -104% (inactive); in test [7] it was -0.395% (inactive); in test [8], 28.2% (inactive). In test [2], the inhibition of aggregation was 9.9% (inactive). For the same compound, the nuclei count in test [2] worked out at 98.1%; in test [3], 128%. The fluorescence slope in test [4] is -0.498 (inactive). Further, the NADPH fluorescence slope in test [5] is -2.3e-05 (inactive). The slope in test [6] was 0.00415 (inactive).
Turning to `O=C(NC1CCCC1)C(c1cccs1)N(C(=O)c1ccno1)c1ccccc1` (centres undefined), in test [1], the cell count stood at 648. For the same compound, the inhibition in test [1] was -3.2% (inactive); in test [3] it was 38.6% (inactive); in test [7], 3.89% (inactive); in test [8], 21.8% (inactive). Moreover, in test [2], the inhibition of aggregation was -3.9% (inactive). In addition, the nuclei count in test [2] was 101%; in test [3] it was 94.7%. In addition, in test [4], the fluorescence slope is -0.607 (inactive). Besides, in test [5], the NADPH fluorescence slope is -4.3e-05 (inactive). Further, the slope in test [6] was 0.00635 (inactive).
As for `COCCN1CCN(c2c(C)c(C)nc3cc(-c4cccc(OC)c4)nn23)CC1`, the cell count in test [1] is 367. The inhibition was -6.1% (inactive) in test [1], -52.9% (inactive) in test [3], 15.2% (inactive) in test [7] and 16.1% (inactive) in test [8]. Moreover, the inhibition of aggregation in test [2] is -9.2% (inactive). The values for the nuclei count in test [2] and in test [3] were 80.5% and 106%, respectively. The fluorescence slope in test [4] is -0.567 (inactive). Also, the NADPH fluorescence slope in test [5] is -3.9e-05 (inactive). The slope in test [6] was 0.0105 (inactive).
